Calls of active or inactive are those of the source. No rule for the calls is given here.
Potency is read from the fitted curve at half-maximal effect.

This experiment concerns HIV-1 nucleocapsid protein NCp7 (binding to TG oligonucleotide). Briefly: HIV Nucleocapsid (AID 346).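 Also: potency is for inhibitors that block NC binding and lower polarization.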 To be noted: HIV-1 NC / fluorescein-TGTGTGTG probe, fluorescence polarization. The essentials:
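Fluorescence polarization binding of 100 nM HIV-1 NC to 10 nM fluorescein-labelled TG4xF oligonucleotide. Buffer was Hepes pH 7.5 with 250mM NaCl, 1uM ZnCl2, TCEP and 2-mercaptoethanol. Compounds were incubated 1 hr at room temperature before the read.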
Turning to `O=C(c1cnccn1)N1CCC2(CC1)CN(c1ncccn1)C2`, the Potency was > 20 µM (inactive).
With `COc1ccccc1-c1cncnc1N(C)Cc1ccco1` the figure was > 20 µM (inactive); with `COc1ccc(CNc2ncnc3ccc(-c4cccc(NS(C)(=O)=O)c4)cc23)c(OC)c1`, > 20 µM (inactive).
`COc1ccccc1CN1CCCC2(CCN(S(C)(=O)=O)CC2)C1`: the Potency was > 20 µM (inactive).
As for `COc1ccc2[nH]cc(CCNc3ccnc(-c4cccnc4)n3)c2c1`, the Potency is > 20 µM (inactive).
With `Cc1nc2cnc(N3CCNCC3)nc2n(CCC#N)c1=O` the figure was > 20 µM (inactive); with `COC(=O)N1CCC2(CCCN(C(=O)Nc3ccc(OC)cc3)C2)CC1`, > 20 µM (inactive).
Consider `O=C(c1cnccn1)N1CCC[C@@]2(CCN(c3ccccc3)C2)C1`, for which the Potency was > 20 µM (inactive).
With `COc1ccc(NC(=O)N2CCCC3(CCN(C(=O)c4ccco4)CC3)C2)cc1` the figure was > 20 µM (inactive).
In the case of `COc1ncc2nc(-c3ccc(F)cc3)c(=O)n(Cc3cccs3)c2n1` it was > 20 µM (inactive).
Take `CN1CCN(c2ncc3nc(-c4ccc(F)cc4)c(=O)n(Cc4cccs4)c3n2)CC1`: the Potency is > 20 µM (inactive).
In the case of `Cn1cccc1C(=O)N1CCC2(CCN(Cc3nccs3)CC2)CC1` it was > 20 µM (inactive); in that of `CN(C)c1ncc2nc(-c3ccc(F)cc3)c(=O)n(-c3ccccc3)c2n1`, > 20 µM (inactive); in that of `CN(Cc1ccco1)c1ncncc1-c1ccccc1Cl`, > 20 µM (inactive).
In the case of `FC(F)(F)c1ccccc1-c1nc(Nc2ccncc2)c2ccccc2n1` it was > 20 µM (inactive); in that of `CC(C)CN1CC[C@@]2(CCCN(S(=O)(=O)c3ccccc3)C2)C1`, > 20 µM (inactive).
For `O=C(c1ccncc1)N1CCC2(CCCN(Cc3ccccc3)C2)CC1`, the Potency was > 20 µM (inactive).
With `O=C(Nc1ccccc1)N1CCC2(CC1)CCN(C(=O)c1ccncc1)CC2` the figure was > 20 µM (inactive).
Consider `Cc1cccc(CNc2nc(-c3cccc(NS(C)(=O)=O)c3)nc3ccccc23)c1`, for which the Potency was > 20 µM (inactive).
With `CNc1nc(-c2ccccc2CN(C)C)nc2ccccc12` the figure was > 20 µM (inactive); with `COc1ccc2[nH]cc(CCNc3ccnc(-c4ccc5c(c4)OCO5)n3)c2c1`, > 20 µM (inactive).
In the case of `COc1ccccc1CNc1ncncc1-c1ccccc1CN(C)C` it was > 20 µM (inactive).
With `CN1CCN(c2ncc3nc(-c4ccccc4)c(=O)n(Cc4cccs4)c3n2)CC1` the figure was > 20 µM (inactive); with `COc1ccc(C(=O)N2CCC3(CCN(Cc4ccccc4OC)CC3)CC2)cc1`, > 20 µM (inactive); with `Cc1noc(C)c1C(=O)N1CCC2(CC1)CN(c1ccccc1)C2`, > 20 µM (inactive).
Consider `COc1ccc(C(=O)N2CCC3(CC2)CN(CC(C)C)C3)cc1`, for which the Potency is > 20 µM (inactive).
In the case of `CN(C)c1ccc(-c2cc(-n3ccnc3)ncn2)cc1` it was > 20 µM (inactive); in that of `COc1ccccc1-c1ccc2ncnc(N(C)Cc3ccco3)c2c1`, > 20 µM (inactive).
With `COc1ccccc1CN1CC[C@@]2(CCCN(C(=O)c3c(C)noc3C)C2)C1` the figure was > 20 µM (inactive); with `N#Cc1cccc(NC(=O)N2CC3(CCN(C(=O)c4cc(C(F)(F)F)cc(C(F)(F)F)c4)CC3)C2)c1`, > 20 µM (inactive).
As for `N#Cc1cccc(-c2nc3cnc(N4CCNCC4)nc3n(C3CC3)c2=O)c1`, the Potency is > 20 µM (inactive).
As to `O=c1c(CCc2ccccc2)nc2cnc(Oc3ccccc3)nc2n1C1CC1`, the Potency is > 20 µM (inactive).
With `COc1ccc(NC(=O)N2CC[C@@]3(CCCNC3)C2)cc1`, the Potency is > 20 µM (inactive).
In the case of `Cc1cnc(CNc2ncnc3ccc(-c4cccc(C#N)c4)cc23)cn1` it was > 20 µM (inactive); in that of `COCC(=O)N1CCC2(CC1)CN(Cc1ccc(C#N)cc1)C2`, > 20 µM (inactive).
Regarding `COc1cccc(Cn2c(=O)c(-c3ccccc3)nc3cnc(N4CCNCC4)nc32)c1`, the Potency is > 20 µM (inactive).
In the case of `CS(=O)(=O)N1CCC2(CCN(C(c3ccccc3)c3ccccc3)CC2)CC1` it was > 20 µM (inactive).
In the case of `O=c1cnc2cnc(Nc3ccccc3)nc2n1Cc1ccc(F)cc1` it was > 20 µM (inactive); in that of `O=C(Nc1ccccc1)N1CCCC2(CCN(C(=O)c3ccco3)CC2)C1`, > 20 µM (inactive).
In the case of `COc1ccc(-n2c(=O)c(-c3ccccc3)nc3cncnc32)cc1` it was > 20 µM (inactive).

The values are drawn from PubChem BioAssay (NCATS).
